# Test results: the supplement of paper PMC10849652
# Of roughly 8,800 targets only a part is listed; those with a hit were picked by preference. About 0.5% of all pairs of compound and target were hits. A number with no mark means an inactive call.
# Columns and labels:
# Test in all cases: log2 fold change, soluble protein after heating vs DMSO (PISA); higher = thermal stabilisation; K562 lysate, 10 uM; active = over 0.2 and 3.5 SD of the protein, either way, in both replicates (recomputed)
# ibrutinib = compound: C=CC(=O)N1CCC[C@@H](n2nc(-c3ccc(Oc4ccccc4)cc3)c3c(N)ncnc32)C1 [ibrutinib]
# How it was run: (§1)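 Dounce homogenisation of K562 pellets in PBS pH 7.4 with 1 mM MgCl2 produced a crude extract, used at 1 mg/mL protein. Exposure to 10 μM compound lasted 30 min, and aliquots were then heated for 3 min across 48°C-58°C, pooled and brought to 0.5% NP-40 at 4°C. The supernatant after 21,000xg for 90 min was quantified by TMTpro 16plex LC-MS/MS with channel sums equalised. Duplicate values are given as log-two fold change in thermal stability relative to solvent controls.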
# [1] = compound: CC(=O)c1cnc2ccc(-c3cc(Cl)c(O)c(Cl)c3)nc2c1N[C@H]1CC[C@H](CN(C)C)CC1
# How it was run: as §1
# ralimetinib = compound: CC(C)(C)Cn1c(N)nc2ccc(-c3[nH]c(C(C)(C)C)nc3-c3ccc(F)cc3)nc21 [ralimetinib]
# How it was run: as §1
# [2] = compound: CC(C)(O)CC(=O)NCCn1ccc2ncnc(Nc3ccc(Oc4cccc(C(F)(F)F)c4)c(Cl)c3)c21
# How it was run: as §1
# [3] = compound: CC(C)C1=C2N=C(C=C(N2N=C1)NCC3=CC=CC=C3)NCCCCCCN
# How it was run: as §1
# [4] = compound: CC1=C(C(CC(=O)N1)C2=CC=C(C=C2)C(F)(F)F)C(=O)NC3=C(C=C4C(=C3)C=NN4)F
# How it was run: as §1
# [5] = compound: CC1=C(C2=C(C=C1)C(=O)C3=CC=CC=C3N2CCCN)C
# How it was run: as §1
# [6] = compound: CC1=C(C=C(C=C1)NC(=O)C2=CC(=CC=C2)C(C)(C)C#N)NC3=CC4=C(C=C3)N=CN(C4=O)C
# How it was run: as §1
# [7] = compound: CC1=C(C=C(C=C1)NC(=O)C2=CC(=CC=C2)N(C)C)NC(=O)C3=CC=C(C=C3)O
# How it was run: as §1
# [8] = compound: CC1=CC=C(C=C1)SC2=C3C=C(SC3=CN=C2)C(=O)N
# How it was run: as §1
# vemurafenib = compound: CCCS(=O)(=O)Nc1ccc(F)c(C(=O)c2c[nH]c3ncc(-c4ccc(Cl)cc4)cc23)c1F [vemurafenib]
# How it was run: as §1
# [9] = compound: CCCS(=O)(=O)Nc1ccc(F)c(C(=O)c2c[nH]c3ncc(Cl)cc23)c1F
# How it was run: as §1
# barasertib = compound: CCN(CCCOc1ccc2c(Nc3cc(CC(=O)Nc4cccc(F)c4)[nH]n3)ncnc2c1)CCOP(=O)(O)O [barasertib]
# How it was run: as §1
# [10] = compound: CC[C@@H]1C(=O)N(C)c2cnc(Nc3ccc(C(=O)NC4CCN(C)CC4)cc3OC)nc2N1C1CCCC1
# How it was run: as §1
# volasertib = compound: CC[C@@H]1C(=O)N(C)c2cnc(Nc3ccc(C(=O)N[C@H]4CC[C@H](N5CCN(CC6CC6)CC5)CC4)cc3OC)nc2N1C(C)C [volasertib]
# How it was run: as §1
# [11] = compound: CCn1c(C(=O)N(C2CC2)C2CC2)cc2c3c(ncn3C)c(Nc3cc(C)n(C)n3)nc21
# How it was run: as §1
# [12] = compound: CCn1cc(-c2ccnc3[nH]c(-c4cccc(CN(C)C)c4)cc23)c(-c2ccc(NC(=O)N(C)C)cc2)n1
# How it was run: as §1
# [13] = compound: CN1CCC(CNc2ccc3ncc(-c4cccc(OC(F)(F)F)c4)n3n2)CC1
# How it was run: as §1
# saracatinib = compound: CN1CCN(CCOc2cc(OC3CCOCC3)c3c(Nc4c(Cl)ccc5c4OCO5)ncnc3c2)CC1 [saracatinib]
# How it was run: as §1
# sotrastaurin = compound: CN1CCN(c2nc(C3=C(c4c[nH]c5ccccc45)C(=O)NC3=O)c3ccccc3n2)CC1 [sotrastaurin]
# How it was run: as §1
# Chain of UniProt Q13595 (Q13595 whole entry, looked up): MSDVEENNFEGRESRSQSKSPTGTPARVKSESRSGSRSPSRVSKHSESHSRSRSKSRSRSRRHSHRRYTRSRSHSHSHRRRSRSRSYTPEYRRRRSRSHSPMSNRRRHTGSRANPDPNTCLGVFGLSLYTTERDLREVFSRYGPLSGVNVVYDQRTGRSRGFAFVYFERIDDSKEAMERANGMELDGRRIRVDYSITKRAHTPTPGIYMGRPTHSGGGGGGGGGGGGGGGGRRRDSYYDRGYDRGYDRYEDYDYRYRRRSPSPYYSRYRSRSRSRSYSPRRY
# Chain of UniProt O60704 (O60704 whole entry, looked up): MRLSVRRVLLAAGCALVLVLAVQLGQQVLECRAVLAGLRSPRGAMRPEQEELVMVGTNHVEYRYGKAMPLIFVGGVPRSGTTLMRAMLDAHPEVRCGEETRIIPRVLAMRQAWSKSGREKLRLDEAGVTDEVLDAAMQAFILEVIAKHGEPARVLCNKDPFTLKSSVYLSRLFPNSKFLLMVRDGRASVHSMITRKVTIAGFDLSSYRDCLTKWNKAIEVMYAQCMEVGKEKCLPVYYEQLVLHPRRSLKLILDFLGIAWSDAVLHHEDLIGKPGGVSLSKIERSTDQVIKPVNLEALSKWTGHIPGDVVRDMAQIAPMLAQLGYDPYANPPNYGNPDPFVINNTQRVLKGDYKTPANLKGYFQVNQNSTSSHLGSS
# Chain of UniProt P22314 (P22314 whole entry, looked up): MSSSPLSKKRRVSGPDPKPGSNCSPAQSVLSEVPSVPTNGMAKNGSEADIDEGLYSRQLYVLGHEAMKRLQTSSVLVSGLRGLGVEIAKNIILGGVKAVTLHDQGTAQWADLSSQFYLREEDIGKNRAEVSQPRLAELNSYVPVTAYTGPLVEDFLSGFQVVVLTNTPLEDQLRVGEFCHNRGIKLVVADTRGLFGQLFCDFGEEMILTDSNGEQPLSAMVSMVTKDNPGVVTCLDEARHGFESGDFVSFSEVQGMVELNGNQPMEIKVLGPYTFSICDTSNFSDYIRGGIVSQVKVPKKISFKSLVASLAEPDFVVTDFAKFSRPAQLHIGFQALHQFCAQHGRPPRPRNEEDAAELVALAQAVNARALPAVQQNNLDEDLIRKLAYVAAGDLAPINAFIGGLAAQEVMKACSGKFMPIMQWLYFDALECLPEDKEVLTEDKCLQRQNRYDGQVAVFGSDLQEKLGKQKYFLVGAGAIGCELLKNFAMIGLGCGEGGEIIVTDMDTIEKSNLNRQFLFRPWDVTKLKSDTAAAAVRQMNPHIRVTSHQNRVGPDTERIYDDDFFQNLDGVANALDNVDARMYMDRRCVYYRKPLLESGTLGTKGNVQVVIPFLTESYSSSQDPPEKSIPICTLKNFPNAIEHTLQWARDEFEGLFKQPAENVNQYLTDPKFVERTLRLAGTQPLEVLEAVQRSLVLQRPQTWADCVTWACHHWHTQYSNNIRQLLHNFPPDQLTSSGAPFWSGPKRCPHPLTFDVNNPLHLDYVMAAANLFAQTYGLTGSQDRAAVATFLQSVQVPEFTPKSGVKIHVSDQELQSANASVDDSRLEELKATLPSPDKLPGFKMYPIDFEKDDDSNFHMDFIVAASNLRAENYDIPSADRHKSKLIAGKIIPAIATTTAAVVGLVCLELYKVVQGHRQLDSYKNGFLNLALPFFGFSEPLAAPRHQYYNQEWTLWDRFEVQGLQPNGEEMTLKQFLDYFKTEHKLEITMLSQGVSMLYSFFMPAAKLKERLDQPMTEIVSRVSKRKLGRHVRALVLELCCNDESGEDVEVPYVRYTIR
# Chain of UniProt Q9BRZ2 (Q9BRZ2 whole entry, looked up): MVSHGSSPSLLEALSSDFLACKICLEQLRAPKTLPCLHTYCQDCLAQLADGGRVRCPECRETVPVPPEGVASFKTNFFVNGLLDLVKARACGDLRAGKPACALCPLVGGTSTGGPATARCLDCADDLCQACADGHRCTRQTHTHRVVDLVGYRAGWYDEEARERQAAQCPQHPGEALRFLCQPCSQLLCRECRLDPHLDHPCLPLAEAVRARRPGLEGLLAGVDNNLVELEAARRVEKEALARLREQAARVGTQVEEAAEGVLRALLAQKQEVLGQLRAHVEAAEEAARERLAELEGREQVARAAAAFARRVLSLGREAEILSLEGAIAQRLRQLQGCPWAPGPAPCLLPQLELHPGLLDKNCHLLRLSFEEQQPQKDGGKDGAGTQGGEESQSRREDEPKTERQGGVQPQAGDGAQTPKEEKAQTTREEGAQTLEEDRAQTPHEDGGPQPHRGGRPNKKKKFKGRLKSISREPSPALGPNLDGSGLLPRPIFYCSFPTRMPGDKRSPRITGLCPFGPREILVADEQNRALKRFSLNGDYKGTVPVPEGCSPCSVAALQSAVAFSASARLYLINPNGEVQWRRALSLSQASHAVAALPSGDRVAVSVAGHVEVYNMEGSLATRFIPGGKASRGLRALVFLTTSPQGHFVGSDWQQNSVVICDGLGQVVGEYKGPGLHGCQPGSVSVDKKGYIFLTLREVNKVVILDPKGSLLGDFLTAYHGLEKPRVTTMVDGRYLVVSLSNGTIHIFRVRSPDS
# Chain of UniProt Q9H497 (Q9H497 whole entry, looked up): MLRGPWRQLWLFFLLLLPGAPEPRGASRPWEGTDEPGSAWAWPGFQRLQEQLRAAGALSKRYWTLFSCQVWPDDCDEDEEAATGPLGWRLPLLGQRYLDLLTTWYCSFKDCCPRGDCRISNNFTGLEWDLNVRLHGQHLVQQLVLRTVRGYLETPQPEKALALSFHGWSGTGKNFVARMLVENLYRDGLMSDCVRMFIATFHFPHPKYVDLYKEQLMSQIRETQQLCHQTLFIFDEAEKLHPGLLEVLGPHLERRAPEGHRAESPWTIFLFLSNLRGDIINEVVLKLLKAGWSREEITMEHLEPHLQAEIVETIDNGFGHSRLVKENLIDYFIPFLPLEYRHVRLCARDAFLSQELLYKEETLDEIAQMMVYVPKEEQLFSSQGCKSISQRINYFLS
# Chain of UniProt P09493 (P09493 whole entry, looked up): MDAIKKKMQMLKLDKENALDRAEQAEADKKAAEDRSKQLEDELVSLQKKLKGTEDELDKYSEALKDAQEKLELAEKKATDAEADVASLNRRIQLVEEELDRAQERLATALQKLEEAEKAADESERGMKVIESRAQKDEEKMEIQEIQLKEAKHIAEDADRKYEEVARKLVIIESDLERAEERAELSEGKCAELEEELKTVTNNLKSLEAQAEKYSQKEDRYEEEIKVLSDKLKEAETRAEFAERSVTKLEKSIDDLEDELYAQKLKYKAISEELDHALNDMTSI
# Chain of UniProt Q9NZ01 (Q9NZ01 whole entry, looked up): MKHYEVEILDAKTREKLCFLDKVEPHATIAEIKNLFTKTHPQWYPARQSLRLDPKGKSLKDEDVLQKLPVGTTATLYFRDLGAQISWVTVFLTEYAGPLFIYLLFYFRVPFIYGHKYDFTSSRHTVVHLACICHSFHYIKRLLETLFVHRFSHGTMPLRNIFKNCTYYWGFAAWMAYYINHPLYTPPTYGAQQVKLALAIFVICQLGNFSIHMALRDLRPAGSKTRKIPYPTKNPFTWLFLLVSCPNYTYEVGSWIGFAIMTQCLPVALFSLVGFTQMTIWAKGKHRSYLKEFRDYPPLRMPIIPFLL
# Chain of UniProt Q5R3I4 (Q5R3I4 whole entry, looked up): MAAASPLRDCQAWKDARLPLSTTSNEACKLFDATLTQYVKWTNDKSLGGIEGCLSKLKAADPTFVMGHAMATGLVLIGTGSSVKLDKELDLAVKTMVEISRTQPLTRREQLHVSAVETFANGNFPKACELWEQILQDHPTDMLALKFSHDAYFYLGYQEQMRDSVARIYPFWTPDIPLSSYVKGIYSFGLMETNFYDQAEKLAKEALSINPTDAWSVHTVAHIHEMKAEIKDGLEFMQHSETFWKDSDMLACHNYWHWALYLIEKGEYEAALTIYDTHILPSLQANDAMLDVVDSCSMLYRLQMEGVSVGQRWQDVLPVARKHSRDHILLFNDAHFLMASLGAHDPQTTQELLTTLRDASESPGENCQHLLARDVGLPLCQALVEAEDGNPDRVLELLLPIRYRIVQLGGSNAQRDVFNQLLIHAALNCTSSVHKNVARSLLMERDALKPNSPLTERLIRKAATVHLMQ
# Chain of UniProt Q14258 (Q14258 whole entry, looked up): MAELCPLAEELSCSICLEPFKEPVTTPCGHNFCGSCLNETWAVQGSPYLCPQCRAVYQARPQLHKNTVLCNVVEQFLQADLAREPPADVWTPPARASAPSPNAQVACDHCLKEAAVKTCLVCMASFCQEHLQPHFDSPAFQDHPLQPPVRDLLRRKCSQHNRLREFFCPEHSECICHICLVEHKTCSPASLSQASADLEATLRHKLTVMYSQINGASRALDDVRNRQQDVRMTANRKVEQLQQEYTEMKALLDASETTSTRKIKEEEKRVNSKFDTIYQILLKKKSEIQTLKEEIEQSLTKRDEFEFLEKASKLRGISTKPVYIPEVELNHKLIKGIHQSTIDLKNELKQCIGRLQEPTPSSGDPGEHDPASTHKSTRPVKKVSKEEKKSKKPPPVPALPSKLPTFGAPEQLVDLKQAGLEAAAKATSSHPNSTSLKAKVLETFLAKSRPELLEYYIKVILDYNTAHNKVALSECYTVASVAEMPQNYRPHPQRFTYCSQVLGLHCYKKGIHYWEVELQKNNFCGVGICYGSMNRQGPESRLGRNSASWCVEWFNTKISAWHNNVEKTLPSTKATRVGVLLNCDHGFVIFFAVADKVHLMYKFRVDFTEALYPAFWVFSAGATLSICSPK
# Chain of UniProt Q9BUB7 (Q9BUB7 whole entry, looked up): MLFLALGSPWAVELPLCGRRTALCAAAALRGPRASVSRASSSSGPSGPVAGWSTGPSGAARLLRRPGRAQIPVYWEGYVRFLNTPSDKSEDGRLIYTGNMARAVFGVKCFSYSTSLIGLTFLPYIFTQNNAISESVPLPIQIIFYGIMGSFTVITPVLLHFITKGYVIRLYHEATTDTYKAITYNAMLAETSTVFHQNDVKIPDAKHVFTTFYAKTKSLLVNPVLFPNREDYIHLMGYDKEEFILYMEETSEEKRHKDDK
Target,log2 fold change (ibrutinib),log2 fold change [1],log2 fold change (ralimetinib),log2 fold change [2],log2 fold change [3],log2 fold change [4],log2 fold change [5],log2 fold change [6],log2 fold change [7],log2 fold change [8],log2 fold change (vemurafenib),log2 fold change [9],log2 fold change (barasertib),log2 fold change [10],log2 fold change (volasertib),log2 fold change [11],log2 fold change [12],log2 fold change [13],log2 fold change (saracatinib),log2 fold change (sotrastaurin)
TCP11L1 (UniProt Q9NUJ3),0.026,-0.033,-0.093,-0.061,-0.045,-0.032,-0.052,-0.008,0.02,-0.008,-0.078,0.014,0.038,0.045,-0.054,0.009,-0.244,0.097,-0.007,0.009
TRIM44 (UniProt Q96DX7),0.031,0.124,0.032,-0.013,-0.037,-0.021,-0.004,-0.044,0.022,0.086,-0.085,0.095,0.066,-0.075,-0.014,0.003,0.146,-0.031,0.023,0.044
TRIM56 (UniProt Q9BRZ2),0.023,0.007,0.028,0.001,-0.03,0,0.002,-0.06,0.014,0.033,0.026,0.026,-0.039,0.006,-0.029,-0.04,0.227,-0.102,0.031,-0.019
TUBA3C (UniProt P0DPH7),-0.009,-0.007,0.041,-0.045,-0.047,0.002,0.029,-0.021,0.038,0.001,0.037,0.021,-0.011,-0.041,-0.026,0.012,-0.062,-0.013,0.013,0.048
TTK (UniProt P33981),0.008,0.111,0.025,-0.036,0.001,0.018,-0.008,-0.011,0.017,0.013,-0.009,0.02,0.06,0.089,-0.026,-0.048,-0.018,0.01,-0.037,0.072
UGDH (UniProt O60701),0.02,0.02,0.085,-0.004,-0.004,0.019,0.215 (active),-0.037,0.058,0.031,0.008,0.017,-0.003,-0.062,-0.045,0.011,-0.028,-0.021,0.187,0.003
TRIM25 (UniProt Q14258),-0.001,-0.001,-0.013,0.055,-0.011,-0.002,-0.005,0.005,0.004,0.006,0.017,0.012,0.001,-0.024,-0.006,-0.007,0.029,-0.035,-0.002,-0.05
TK1 (UniProt P04183),0.004,-0.004,0.023,-0.022,-0.029,0,0.006,0.046,-0.014,-0.006,0.022,0.013,-0.007,0.009,0.031,-0.008,-0.124,0.104,-0.002,0.002
UBA1 (UniProt P22314),-0.002,0.003,0.053,0,0.027,-0.018,0.006,0,0.015,0.02,0.018,0.005,0.023,-0.063,-0.036,-0.006,-0.027,0.004,-0.02,0.008
TPST2 (UniProt O60704),-0.098,-0.036,0.006,0.019,-0.08,0.039,-0.06,-0.039,-0.036,-0.08,0.053,0.009,0.097,0.075,-0.024,-0.011,-0.851 (active),0.188,0.011,0.065
TPM1 isoform 4 (UniProt P09493),-0.019,0.009,0.001,-0.011,-0.024,-0.011,0.062,0.011,-0.022,0.001,-0.049,-0.012,-0.036,-0.018,0.033,0.013,0.106,-0.149,0.031,-0.012
TTC38 (UniProt Q5R3I4),-0.049,0.033,0.008,0.007,-0.011,0.005,0.332 (active),-0.013,0.067,0.014,0.035,0.03,0.102,0.004,-0.001,-0.047,0.189,-0.181,-0.026,-0.027
TECR (UniProt Q9NZ01),-0.003,0.037,0,-0.046,-0.003,0.044,0.041,-0.031,0.06,0.025,-0.003,0.054,0.082,-0.02,0.001,0.032,0.014,-0.247,0.045,-0.034
TMEM70 (UniProt Q9BUB7),0.001,-0.026,0.012,-0.063,-0.002,-0.01,0.01,0.103,0.058,0.003,-0.016,0.029,0.063,-0.072,-0.004,-0.027,-0.378 (active),0.027,0.023,0.122
TRA2A (UniProt Q13595),0.127,-0.018,-0.079,-0.013,0.21,-0.027,0.039,0.056,0.019,-0.007,-0.197,-0.033,-0.194,-0.037,-0.052,0.073,-0.023,0.07,0.074,0
TOR3A (UniProt Q9H497),0.008,0.023,0.002,-0.017,-0.001,0.018,-0.022,-0.036,0.018,0.365 (active),-0.001,-0.11,-0.031,-0.013,-0.05,-0.006,-0.123,0.057,0.014,0.03
